The record followed here is PubChem BioAssay AID624297 (National Center for Advancing Translational Sciences (NCATS), 2012).

“And” between values parts separate entries of the source, which are not always exact repeats. Identical values can stand only once. Out of some 340,000 compounds screened, about 6,200 (1.8%) were called active. A call without a number means that no potency is given here. About 10% were inconclusive and are not listed. Many of the other results were omitted from the sample, so actives are more common in it than they were. Values without a mark were called inactive. Calls come from the whole dose curve; as a rule, active = well fitted activation curve with a large enough effect; inconclusive = small, poorly fitted or top-dose-only effect; inactive = no such curve, though single readings can be large or run the other way.
Potency is the fitted concentration of half-maximal effect.

This test can be described thus: A quantitative high throughput screen for small molecules that induce DNA re-replication in SW480 colon adenocarcinoma cells. Note: nearly all actives have a fitted effect of over 55% in size. To be noted: Hoechst DNA content imaging, 48 h; series mostly up to 46.1 µM. In outline:
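Per well, 250 cells were exposed to pinned compound for 48 hr. Nuclear DNA was visualised with Hoechst (40 min, 37 C) and total object intensity recorded by fluorescence scanning.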
For `C=CCN(CC=C)S(=O)(=O)c1ccc(C(=O)Nc2nc3c(s2)CCc2ccccc2-3)cc1`, the Potency is 14.6 µM (active).
As to `CCCCN1CC(CO)Oc2cccc(F)c2S1(=O)=O` (stereo not given), the Potency entry is “inactive”.
For `CN(C)c1ccc(Nc2c3c4c(cccc4n(C)c2=O)C(=O)c2ccccc2-3)cc1`, the Potency is 7.31 µM (active).
Same read-out and setting: the entry for `Cc1cccc(NC(=O)c2ccc(S(=O)(=O)N(C)c3ccccc3)cc2)n1` is “inactive”.
Turning to `CC(C)(C)c1ccc(C(=O)NCCn2c(N)c(C#N)c3nc4ccccc4nc32)cc1`, the Potency is 20.6 µM (active).
Consider `CCOc1ccc(S(=O)(=O)Nc2ccc(OC)nc2)cc1`, for which the Potency entry is “inactive”.
Same read-out and setting: the result for `O=C(NC1CCCC1)C(=O)c1c[nH]c2ccccc12` reads “inactive”.
Still for that read-out and setting: the result for `C=CC[C@@H](Cc1ccc(F)cc1)C(=O)OC[C@H]1CCCN1C(=O)[C@H](CC=C)CC(=O)N(CCO)Cc1ccccc1` reads “inactive”.
Same read-out and setting: the figure for `O=[N+]([O-])c1cc(Br)c(O)c(/C=N/Nc2nc3ccccc3s2)c1` is 3.26 µM (active); for `O=C(COc1ccc([N+](=O)[O-])cc1Cl)Nc1ccc2[nH]c(=O)[nH]c2c1` it is “inactive”.
On to `COc1cc2[nH]c(=O)n(Cc3ccc(C(=O)NC4CCN(Cc5ccccc5)CC4)cc3)c(=O)c2cc1OC`, for which the Potency result is “inactive”.
Turning to `COc1ccc(/C=C(\NC(=O)c2ccc(OC)c(OC)c2)C(=O)NCCc2c[nH]c3ccccc23)cc1`, the Potency entry was “inactive”.
As for `O=C(NCC(c1cccs1)N1CCOCC1)c1cc(-c2ccccn2)nc2ccccc12` (stereo not given), the Potency entry was “inactive”.
Consider `COc1cc(OC)cc(C(=O)NC(C(=O)N2CCC2)C(C)C)c1` (stereo not given), for which the Potency entry was “inactive”.
As to `COc1ccccc1N(CC(=O)Nc1ccc(C)cc1Cl)S(=O)(=O)c1cccs1`, the Potency entry is “inactive”.
Take `COc1cccc(/C=N/Nc2ccc(S(=O)(=O)Nc3ccccc3C(=O)O)cc2[N+](=O)[O-])c1O`: the Potency result is “inactive”.
On to `CN(Cc1ccc(CNC[C@H]2O[C@@H](n3cnc4c(N)ncnc43)[C@H](O)[C@@H]2O)o1)S(C)(=O)=O`, for which the Potency entry was “inactive”.
Same read-out and setting: the figure for `CCN1CCN(CCNC(=O)c2ccc(/C=C3/Sc4ccccc4N(Cc4cccc(C)c4)C3=O)cc2)CC1` is 20.6 µM (active).
Take `O=C(c1ccc(N2CCOCC2)c([N+](=O)[O-])c1)N1CCN(c2ccccc2F)CC1`: the Potency result was “inactive”.
Still for that read-out and setting: the figure for `CCOC(=O)C1=C(CN2CCc3ccccc32)NC(=O)NC1c1ccc(Cl)cc1` (stereo not given) is 7.31 µM (active); for `COc1ccc(Br)cc1/C=N/Nc1ccc(S(=O)(=O)Nc2ccccc2C(=O)O)cc1[N+](=O)[O-]` it is “inactive”.
For the molecule `Cn1nc(-c2ccccc2)c(CO)c1Sc1ccccc1`, the Potency entry was “inactive”.
Still for that read-out and setting: the result for `Cc1ccc(NC(=O)NC2CCCCC2)cc1S(=O)(=O)N1CCOCC1` reads “inactive”; that for `COc1ccc(C(CNC(=O)COc2ccc([N+](=O)[O-])cc2)N2CCCCC2)cc1` (stereo not given), “inactive”; that for `Cc1ccc(NC(=O)C(C)OC(=O)C2CC3CCCC(C2)C3=O)cc1S(=O)(=O)N1CCOCC1` (stereo not given), “inactive”.
For `CC(=NNC(=O)c1ccncc1)c1ccc(Cl)c(Cl)c1`, the Potency result was “inactive”.
Regarding `CNC[C@@H]1Oc2c(NS(C)(=O)=O)cccc2C(=O)N([C@@H](C)CO)C[C@H]1C`, the Potency result is “inactive”.
With `CC[C@]1(C(=O)OC)[C@H]2C(=O)N(Cc3ccccc3)C(=O)[C@H]2[C@H]2CN=C(SCc3ccc(Cl)cc3)N21`, the Potency result is “inactive”.
With `O=C1C=C(c2ccc(Cl)cc2)C(=O)N1Nc1ccccc1`, the Potency is 6.51 µM (active).
Turning to `CN(C)S(=O)(=O)c1cc(C(=O)Nc2ccn(C)n2)c(Cl)cc1Cl`, the Potency entry is “inactive”.
Still for that read-out and setting: the entry for `Cc1ccc(S(=O)(=O)N2CCCCC2)cc1C(=O)N(C)CC(=O)Nc1cccc(F)c1` is “inactive”.
Same read-out and setting: the result for `CCCC(=O)C1CCN(Cc2ccccc2)CC1` reads “inactive”; that for `CC(=O)Nc1ccc(S(=O)(=O)Nc2ccc(N3CCCCC3)cc2)cc1`, “inactive”.
`CCN(CC)CCCNC(=O)c1cc2c(=O)[nH]c3ccc(C)cc3c2s1`: the Potency result is “inactive”.
The same measure, in the same setting: the entry for `O=C(Oc1ccc(Br)cc1)c1cccnc1` is “inactive”; for `COc1ccc(OC)c2[nH]c(=O)c(CCNC(=O)C(C)(C)C)cc12` it is “inactive”.
Turning to `Oc1cccc(CCc2ccccn2)c1`, the Potency result is “inactive”.
`C/C(=N\Nc1ccccc1)c1cccs1`: the Potency result is “inactive”.
As to `COc1ccc(-c2ccc3c(c2)[C@@H]2C[C@H](N(C)S(=O)(=O)c4ccccc4)[C@H]([C@H](C)O)C(=O)N2CC3)cc1`, the Potency entry is “inactive”.
`Cc1cccc(C)c1NC(=O)CSc1ccc([N+](=O)[O-])cn1`: the Potency entry was “inactive”.
Turning to `CC(C)Sc1nnc([C@H](Cc2ccccc2)NC(=O)OC(C)(C)C)o1`, the Potency result is “inactive”.
Same read-out and setting: the result for `COC(=O)Nc1nc2ccc(Sc3ccccc3)cc2[nH]1` reads 640 nM (active) and 2.06 µM (active); that for `CC[C@]12c3[nH]c4cc(CCC(=O)N(C)C)ccc4c3CCN1C(=O)[C@@H](CC(=O)NCCCN(C)C)C[C@@H]2C(=O)N1CCN(C(=O)c2ccco2)CC1`, “inactive”.
`CCOC(=O)C1=CN(Cc2ccc(Br)cc2)S(=O)(=O)NC1C` (stereo not given): the Potency result was “inactive”.
On to `COc1ccc(CCNC(=O)COC(=O)c2ncc(Cl)c(Cl)c2Cl)cc1OC`, for which the Potency result was “inactive”.
Turning to `C(#CCN1CCOCC1)CCCN1CCOCC1`, the Potency entry was “inactive”.
With `COCC(C)n1c(SCc2ccc(C(=O)OC)o2)nc2ccccc2c1=O` (stereo not given), the Potency is 18.4 µM (active).
As to `CC(C)(C)c1nnc2sc(SCC(O)=C(C#N)c3nc4ccccc4[nH]3)nn2c1=O`, the Potency result was “inactive”.
For the molecule `COc1cccc(OC)c1C(=O)Nc1sc2c(c1C(N)=O)CCCC2`, the Potency entry is “inactive”.
Turning to `COc1cccc(NC(=O)CN(C)C(=O)/C=C/c2cn(-c3ccccc3)nc2-c2cccs2)c1`, the Potency entry was “inactive”.
With `O=[N+]([O-])c1ccc(Sc2n[nH]c(-c3ccco3)n2)nc1`, the Potency entry was “inactive”.
In the case of `COc1cccc(CNC(=O)C(=O)NCCC2CCCCN2S(=O)(=O)c2ccc(C)cc2)c1` (stereo not given), the Potency was 15.8 µM (active).
Take `CN1CCC(N(C)C(=O)c2ccc(Cl)c(S(=O)(=O)Nc3ccc(Cl)cc3)c2)CC1`: the Potency result was “inactive”.
Still for that read-out and setting: the entry for `O=c1ccn([C@@H]2O[C@H](CNS(=O)(=O)c3cc4ccccc4s3)[C@@H](O)[C@H]2O)c(=O)[nH]1` is “inactive”.
Take `CCOc1cc2c(cc1OCC)C(C(=O)O)C(c1ccc(OC)c(O)c1)N(C)C2=O` (stereo not given): the re-replication activation is -13.5% [at 9.22 µM].
Turning to `COc1ccc(C(=O)Nc2ncc3c(n2)-c2ccccc2CC3)cc1`, the Potency entry was “inactive”.
Still for that read-out and setting: the result for `O=C(NCCC1CCCCN1S(=O)(=O)c1ccccc1)C(=O)NCC1CCCO1` (stereo not given) reads “inactive”; that for `CCC1=Nc2cc(C(=O)NCCCN3CCOCC3)ccc2Sc2ccc(Br)cc21`, “inactive”; that for `O=[N+]([O-])c1ccccc1S(=O)(=O)Nc1cccc2cccnc12`, 13 µM (active).
With `CCc1c(Nc2ccccc2C)nc(N)[nH]c1=O`, the Potency entry was “inactive”.
`O=C(Cc1ccc(Cl)cc1)c1ccccc1`: the Potency entry is “inactive”.
Still for that read-out and setting: the entry for `Cc1ccc(O)c(CNc2nc3ccccc3[nH]2)c1` is “inactive”; for `CCCCNC1(C#N)CCN(Cc2ccccc2)CC1` it is “inactive”.
Still for that read-out and setting: the result for `COc1cc(CN2CCC(n3nccc3NC(=O)CCCc3ccccc3)CC2)ccc1O` reads “inactive”.
Take `Cc1[nH]c2ccc(C(=O)N3CCN(C)CC3)cc2c1C`: the Potency result is “inactive”.
For `Cc1cc(C(=O)Nc2c(C)n(C)n(-c3ccccc3)c2=O)cs1`, the Potency result was “inactive”.
As to `CCCNC(=S)NC1CC2CCCC(C1)N2CC(C)C` (stereo not given), the Potency was 20.6 µM (active).
Take `O=C1c2cccc3c([N+](=O)[O-])ccc(c23)C(=O)N1CC1CCCO1` (stereo not given): the Potency is 5.8 µM (active).
For `COc1cc(C(=O)NC2CCN(Cc3ccccc3)CC2)cc(Cl)c1OC(C)C`, the Potency was 18.4 µM (active).
Same read-out and setting: the entry for `Cc1ccccc1OC/C(O)=C(\C#N)c1nc2ccccc2[nH]1` is “inactive”.
As to `Cc1cccn2c(=O)c3cc(C#N)c(=NC(=O)c4cccnc4)n(CC4CCCO4)c3nc12` (stereo not given), the Potency is 18.4 µM (active).
On the same count and under the same terms, the result for `O=C1CC(c2ccccc2)C(=O)N2C(=O)CC(c3ccccc3)C(=O)N12` (stereo not given) reads “inactive”; that for `Cc1cc(C(=O)Nc2ccccc2N2CCOCC2)c2ccccc2n1`, “inactive”.
Still for that read-out and setting: the entry for `CCC1([N+](=O)[O-])COC(c2ccc(C(C)C)cc2)OC1` (stereo not given) is “inactive”.
For the molecule `CCOc1ccc(/C=C(/C#N)c2nnc(N3CCOCC3)n2-c2ccccc2)cc1OC`, the Potency entry is “inactive”.
For the molecule `COC(=O)COc1cccc2c(=O)n(CC(=O)NCCc3ccc(OC)c(OC)c3)ccc12`, the Potency result is “inactive”.
The same measure, in the same setting: the entry for `OCCN1CCN(CCO)C1=S` is “inactive”.
As for `O=C(NCCc1ccccc1)c1cccc(NC(=O)c2ccccc2)c1`, the Potency result was “inactive”.
On the same count and under the same terms, the result for `c1ccc(-n2nnnc2NC2CCCCCC2)cc1` reads 3.66 µM (active); that for `CC(=O)Nc1ccc(NC(=O)COc2ncnc3ccccc23)cc1`, “inactive”; that for `Oc1ccccc1C=NC1CCCCC1N=Cc1ccccc1O` (stereo not given), “inactive”.
In the case of `O=C(NN=Cc1ccccc1O)NN=Cc1ccccc1O`, the Potency is 16.4 µM (active).
`Cc1coc2c(O)cc3c(c12)OC1(N2CCCCC2)C(=O)NCCCC31` (stereo not given): the Potency was 20.6 µM (active) and 7.08 µM (active).
Same read-out and setting: the result for `C=CCC[C@H](Cc1ccc(F)cc1)C(=O)OC[C@H](C)NC(=O)[C@H](CC=C)CC(=O)N(CCO)Cc1ccccc1` reads “inactive”; that for `CCCCN(Cc1ccccc1)C(=O)C1CCN(Cc2sccc2C)CC1`, 14.6 µM (active); that for `NS(=O)(=O)c1ccc(NC(=O)COC(=O)c2c3c(nc4ccccc24)/C(=C\c2ccc4c(c2)OCO4)CCC3)cc1`, 7.31 µM (active) and 11.6 µM (active).
Same read-out and setting: the result for `CCC1(C)COC(c2ccc(OC)c(OC)c2)OC1` (stereo not given) reads “inactive”; that for `CCC1([N+](=O)[O-])COC(c2ccc(C)cc2)OC1` (stereo not given), “inactive”.
For `CCOC(=O)C1=C(C)Nc2nc3ccccc3n2C1c1cccs1` (stereo not given), the Potency result is “inactive”.
For `COc1cccc(C2CC(c3cccs3)=NN2C(=O)CSC2=NCCS2)c1OC` (stereo not given), the Potency entry was “inactive”.
Take `COc1cc(NC(=O)COC(=O)c2cc(S(=O)(=O)N3CCOCC3)ccc2F)cc(OC)c1`: the Potency result is “inactive”.
Regarding `CCc1nnc(NC(=O)c2sc3nc(C)cc(COC)c3c2N)s1`, the Potency entry was “inactive”.
`Cc1ccc(N(C(=O)c2snc(C(N)=O)c2N)C(C(=O)NCC2CCCO2)c2c[nH]c3ccccc23)cc1` (stereo not given): the Potency result was “inactive”.
Regarding `Cc1cn(COC/C=C/c2ccccc2)c(=O)[nH]c1=O`, the Potency result was “inactive”.
Turning to `COCc1cc(C)nc2sc(C(=O)NC3CCCCC3)c(N)c12`, the Potency result was “inactive”.
Same read-out and setting: the entry for `COc1ccc(C2NC(=O)N(C)C(C)=C2[N+](=O)[O-])cc1` (stereo not given) is “inactive”; for `O=C(NNC(=O)c1ccc2ccccc2c1)c1ccc(Cl)cc1` it is “inactive”.
Regarding `Cc1cc(C)nc(SCC(=O)N(C)C)n1`, the Potency result was “inactive”.
On the same count and under the same terms, the result for `CCN(c1ccccc1)S(=O)(=O)c1ccc(C(=O)Nc2nccs2)cc1` reads “inactive”; that for `Cc1cc([N+](=O)[O-])ccc1NS(=O)(=O)c1ccccc1`, “inactive”.
